Many of the other results were omitted from the sample, so hits are more common in it than they were.
ID4 binder: binds human ID4 protein on microarray; calls only; small molecule microarray, Flag-ID4 binding, fluorescence F/B; hit rate 1.2% among 31,000; call rule not given here;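 further: a binder raises fluorescence above local background on the spot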
STK33 inh: inhibitors of human STK33 kinase. AID 2322. hit rate 0.44% among 27,000. ADP-Glo luminescence, MBP substrate. inhibition, % at 12.5 µM. Q9BYT3; in the data active means inhibition above about 20%
Target sequence (Q9BYT3 whole entry, looked up): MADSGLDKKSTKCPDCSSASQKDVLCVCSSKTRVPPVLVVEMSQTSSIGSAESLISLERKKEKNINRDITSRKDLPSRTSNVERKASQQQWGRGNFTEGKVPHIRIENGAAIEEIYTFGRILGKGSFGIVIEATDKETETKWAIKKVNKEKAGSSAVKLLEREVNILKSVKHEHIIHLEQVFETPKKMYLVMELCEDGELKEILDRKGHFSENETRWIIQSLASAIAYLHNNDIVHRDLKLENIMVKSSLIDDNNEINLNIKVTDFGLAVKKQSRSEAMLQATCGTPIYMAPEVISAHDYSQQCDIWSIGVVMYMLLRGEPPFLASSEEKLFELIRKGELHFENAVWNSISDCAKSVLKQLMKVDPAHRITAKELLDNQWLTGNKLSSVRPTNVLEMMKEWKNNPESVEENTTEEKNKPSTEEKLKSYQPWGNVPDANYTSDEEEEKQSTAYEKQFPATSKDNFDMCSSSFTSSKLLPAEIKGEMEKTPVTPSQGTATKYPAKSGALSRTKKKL
* = called active by the depositor; i = inactive; . = no result shown; + = active, no number.

SMILES	ID4 binder	STK33 inh
COc1ccc(OC)c(CNCc2ccccc2OC)c1	i	3
NC(=O)C1CCCN(/[N+]([O-])=N/OCCBr)C1 (stereo not given)	+	.
C[C@@H]1CCCCO[C@@H](CN(C)C(=O)Nc2ccccc2)[C@@H](C)CN([C@H](C)CO)C(=O)c2cc(NC(=O)c3ccncc3)ccc2O1	.	-1
CC(=O)c1cccc(NC(=O)C2CCCN(S(=O)(=O)c3ccccc3)C2)c1 (stereo not given)	+	2
C[C@H]1CN([C@@H](C)CO)C(=O)c2cc(NC(=O)Cc3ccccc3)ccc2O[C@H]1CN(C)Cc1ccc2c(c1)OCO2	.	0
Cc1cc(C)c2nc(-c3ccccn3)cc(C(=O)Nc3cccc(Cn4cccn4)c3)c2c1	i	2
O=C(O)CSc1c[nH]c2ccccc12	i	-3
COc1ccc(C#Cc2ccc3c(c2)[C@]2(C(=O)N3)[C@H](C(=O)N3CCN(c4ncccn4)CC3)[C@H]3C(=O)O[C@H](c4ccccc4)[C@H](c4ccccc4)N3[C@@H]2c2ccccc2OCCO)cc1	.	8
C=C[C@@]1(C)C[C@H](O)[C@@H]2[C@@H](OC(O)[C@H]2C)[C@@H]1C(=C)C (stereo not given in full)	i	2
C[C@@H]1CN([C@@H](C)CO)S(=O)(=O)c2ccc(C3=CCCCC3)cc2O[C@H]1CN(C)C(=O)C1CCCCC1	i	.
CNC[C@H]1Oc2ccc(NC(=O)c3ccncc3)cc2C(=O)N([C@H](C)CO)C[C@@H]1C	+	.
C[C@H]1CN([C@@H](C)CO)S(=O)(=O)c2ccc(-c3ccc(C#N)cc3)cc2O[C@H]1CN(C)C(=O)Nc1cc(F)ccc1F	+	.
COc1ccc([C@@H]2CC(=O)c3c(O)cc(O)cc3O2)cc1O	.	1
Cc1noc(C)c1NC(=O)N(C)C[C@H]1OCCCC[C@@H](C)Oc2ccc(NC(=O)CCC(F)(F)F)cc2C(=O)N([C@@H](C)CO)C[C@@H]1C	i	.
COc1cccc2oc(-c3ccccc3)cc(=O)c12	i	1
Cc1noc(C)c1NC(=O)Nc1ccc2c(c1)CC(=O)N([C@H](C)CO)C[C@@H](C)[C@@H](CN(C)CC1CCCCC1)O2	.	0
O=C(O)CCC(=O)Nc1ccc(-c2nc3ccc(C(=O)c4ccccc4)cc3[nH]2)cc1	+	3
COc1ccccc1NC(=O)N(C)C[C@@H]1OCc2cnnn2CCCC(=O)N([C@@H](C)CO)C[C@H]1C	+	1
CCCCC/C=C\C/C=C\C/C=C\CCCCC(=O)O	i	-1
CCN(CC(=O)Nc1cc(C(F)(F)F)ccc1Cl)S(=O)(=O)c1ccc(C)cc1	i	7
C[C@H](CO)N1C[C@H](C)[C@H](CN(C)Cc2ccc(Cl)c(Cl)c2)Oc2ccc(NC(=O)NC3CCCCC3)cc2CC1=O	.	2
CCn1c(SCC(=O)Nc2ccc(C(=O)O)cc2)nnc1-c1ccc(C)cc1	i	5
CNC[C@@H]1Oc2c(NC(=O)c3ccc(-c4nccs4)cc3)cccc2C(=O)N([C@H](C)CO)C[C@@H]1C	i	.
CCCCc1c(-c2ccc(OC)cc2)[nH]c2nccnc12	i	17
COc1c(O[C@@H]2O[C@H](C(=O)O)[C@@H](O)[C@H](O)[C@H]2O)cc(O)c2c(=O)cc(-c3ccccc3)oc12	i	0
SMILES	ID4 binder	STK33 inh
COC(=O)CCCCCCC(=O)Nc1ccc(C=O)cc1	i	.
N#Cc1cccc(NC(=O)CCCN2C(=O)c3ccccc3C2=O)c1	+	0
CCCCC/C=C\C/C=C\CCCCCCCC(=O)NCC(=O)O	+	0
CC(C)=CCC[C@@](C)(O)[C@H]1CC[C@]2(C)C1CC(O)C1[C@]3(C)C(CC[C@]12C)C(C)(C)[C@@H](O)C[C@H]3O (stereo not given in full)	.	-5
CCn1c(SCC(=O)Nc2ccc(C(N)=O)cc2)nnc1-c1ccc(F)cc1	+	0
C[C@H](CO)N1C[C@H](C)[C@H](CN(C)Cc2ccc3c(c2)OCO3)Oc2ccc(NS(C)(=O)=O)cc2CC1=O	i	-1
O=C(NCc1ccc(F)cc1)[C@H]1C[C@H]2C(=O)N[C@@H](Cc3ccccc3)C(=O)N2[C@H]1c1cccc(OCCO)c1	+	5
Cn1c(=O)c2c(nc(N3CCOCC3)n2CCCN)n(C)c1=O	+	-1
O=C1O[C@@H](c2ccccc2)[C@@H](c2ccccc2)N2[C@@H](c3ccccc3OCCO)[C@]3(C(=O)Nc4ccc(C#CCCO)cc43)[C@@H](C(=O)N3CCN(c4ncccn4)CC3)[C@H]12	i	18
CCCC[C@H]1OB(O)C[C@H]2C1=C(COc1ccccc1)Cn1c(=O)n(-c3ccccc3)c(=O)n12	+	.
O=C(O)CCCC(=O)Nc1ccc(Cl)c(Cl)c1	i	-3
O=C(Nc1sc2c(c1C(=O)NCc1ccco1)CCCC2)c1ccc(F)cc1	i	8
COc1ccc(N2C(=O)CC(SCC(=O)Nc3c(C)cccc3C)C2=O)cc1 (stereo not given)	+	-2
O=c1[nH]c(=S)c2c(n1N1CCOCC1)CCC2	+	.
NCCNS(=O)(=O)c1cccc2cnccc12	.	44*
COC(=O)Nc1sc2c(c1C(=O)NCc1ccco1)CCCC2	+	3
CCc1nnc(NS(=O)(=O)c2ccc(NC(=O)c3ccc(F)cc3)cc2)s1	i	2
CO/N=[N+](\[O-])N1CCCC(C(N)=O)C1 (stereo not given)	i	.
CNC[C@H]1Oc2ccc(NC(=O)c3ccncc3)cc2C(=O)N([C@@H](C)CO)C[C@@H]1C	.	0
O=C1O[C@H](c2ccccc2)[C@H](c2ccccc2)N2[C@H]1[C@@H](C(=O)N1CCCCCCC1)[C@]1(C(=O)Nc3ccc(C#CC4(O)CCCCCC4)cc31)[C@H]2c1ccccc1OCCO	i	21*
C[C@H]1CN([C@@H](C)CO)C(=O)c2cc(C#CCN(C)C)cnc2O[C@H]1CN(C)C(=O)c1ccc(F)cc1	i	.
C[C@H](CO)N1C[C@H](C)[C@H](CN(C)Cc2ccc(C(=O)O)cc2)Oc2ccc(NC(=O)CCC(F)(F)F)cc2C1=O	.	-2
C[C@@H]1CN([C@@H](C)CO)C(=O)CCCn2nncc2CO[C@@H]1CN(C)C(=O)Nc1ccccc1F	i	0
C/C=C/c1ccc2c(c1)O[C@H](CN(C)S(=O)(=O)c1ccc(F)cc1)[C@H](C)CN([C@H](C)CO)S2(=O)=O	i	.
C[C@@H]1CN([C@@H](C)CO)C(=O)Cc2cc(NC(=O)Nc3ccccc3)ccc2O[C@@H]1CN(C)C	.	-1
SMILES	ID4 binder	STK33 inh
N#CCCN(CCC#N)C(=O)c1cc(-c2ccccc2)nc2ccccc12	+	0
O=C(O)c1ccc(CSc2n[nH]c(-c3ccco3)n2)cc1	+	-2
N#CC(C(=O)c1ccco1)c1nc2ccccc2[nH]1 (stereo not given)	.	67*
C[C@@H]1CN([C@@H](C)CO)C(=O)CCCn2cc(nn2)CO[C@@H]1CN(C)CC1CCCCC1	i	-2
COC(=O)N(C)C[C@H]1OCc2ccccc2-c2c(n(C)c3ccccc23)C(=O)N([C@H](C)CO)C[C@@H]1C	i	.
CNC[C@H]1Oc2c(cccc2N(C)C)C(=O)N([C@@H](C)CO)C[C@H]1C	i	.
COc1ccc(S(=O)(=O)Nc2ccc3c(c2)CC(=O)N([C@H](C)CO)C[C@@H](C)[C@@H](CN(C)Cc2ccncc2)O3)cc1	.	-2
C[C@H]1CN([C@@H](C)CO)C(=O)Cc2cc(NC(=O)NC3CCCCC3)ccc2O[C@H]1CN(C)C	i	1

Bioassay records (PubChem BioAssay)
